The results in this text go back to PubChem BioAssay (NCI).

Among the test systems are DU-145 prostate; K-562 leukemia; MALME-3M melanoma; MDA-MB-231 breast; RXF 393 renal; SF-268 CNS; SF-295 CNS; SF-539 CNS; UACC-257 melanoma; M14 melanoma.
What all share (experiment): NCI-60 one-dose screen, 48 h (100 = growth as untreated, 0 = no growth, -100 = all killed)
Holding throughout (conditions): 10 µM unless noted

Compounds without any hit were thinned out: in the full panel of roughly 83,000, 20% have a hit.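 Percent growth is the endpoint: 0 to 100 indicates growth inhibition (40 means 60% inhibition), 0 means no net growth, and negative values indicate cell death.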 Values without a mark were called inactive. The source made the active and inactive calls. Rule for the calls: active = growth percent below 10; inactive = the rest.

Turning to `COC(=O)CC[C@H](Cc1ccccc1)NC(=O)c1csc([C@@H](C[C@H](C(C)C)N(C)C(=O)[C@@H](NC(=O)[C@H]2CCCCN2C)C(C)C)OC(C)=O)n1`, the growth in the test with DU-145 prostate is 39.1%; in the test on K-562 leukemia, 24.4%; with MALME-3M melanoma it was 74.2%; in the test with MDA-MB-231 breast, 36.8%; in the test on RXF 393 renal, 69.6%; in the test with SF-268 CNS, 26.6%. Also, the growth in the test on SF-295 CNS is 32%; in the test with SF-539 CNS, 9.4% (active); in the test on UACC-257 melanoma, 66.6%; with M14 melanoma, 20.2%.
For the compound `CCOP(=O)(Cc1ccc(C#N)cc1)OCC`, the growth in the test on DU-145 prostate was 116%; in the test on K-562 leukemia, 100%; in the test on MALME-3M melanoma, 108%; in the test on MDA-MB-231 breast it was 100%; in the test on RXF 393 renal, 115%; in the test on SF-268 CNS, 112%. Besides, the growth in the test on SF-295 CNS was 108%; in the test with SF-539 CNS, 109%; in the test on UACC-257 melanoma, 88.8%; in the test on M14 melanoma, 101%.
In the case of `COC(=O)[C@H](Cc1c[nH]c2ccccc12)NC(=O)[C@@H](OC)[C@@H]1Cc2cc3cc(OC4CC(OC5CC(O)C(O)C(C)O5)C(O)C(C)O4)c(C)c(O)c3c(O)c2C(=O)[C@H]1OC1CC(OC2CC(OC3CC(C)(O)C(O)C(C)O3)C(O)C(C)O2)C(O)C(C)O1` (stereo not given in full), the growth with DU-145 prostate was 12.5%; with K-562 leukemia, 4.37% (active); with MALME-3M melanoma, -47% (active); with MDA-MB-231 breast it was -14% (active); in the test on RXF 393 renal it was -85.9% (active); in the test on SF-268 CNS, -10.1% (active). Besides, the growth in the test with SF-295 CNS is -6.35% (active); in the test with SF-539 CNS it was -35.3% (active); in the test with UACC-257 melanoma, -5% (active); in the test with M14 melanoma, -60.2% (active).
With `CC[C@H](C)[C@H](NC(=O)C12CC(NC(C)=O)(C1)C2)C(=O)N(C)[C@H](C[C@@H](OC(C)=O)c1nc(C(=O)N[C@@H](Cc2ccccc2)C[C@H](C)C(=O)OC)cs1)C(C)C`, the growth in the test with DU-145 prostate was 0.412% (active); in the test with K-562 leukemia it was 11.5%; in the test on MALME-3M melanoma it was 51.8%; with MDA-MB-231 breast it was 28.5%; in the test with RXF 393 renal it was 43.9%; with SF-268 CNS, 27.2%. In addition, the growth with SF-295 CNS is 18.7%; with SF-539 CNS it was 1.61% (active); with UACC-257 melanoma it was 49.6%; in the test with M14 melanoma, 2.48% (active).
As to `CCOC(=O)[C@@H](C)C[C@H](Cc1ccccc1)NC(=O)c1csc([C@@H](C[C@H](C(C)C)N(C)C(=O)[C@@H](NC(=O)[C@H]2CCCCN2C)C(C)(C)CC)OC(C)=O)n1`, the growth in the test with DU-145 prostate was 0.285% (active); in the test with K-562 leukemia, 5.03% (active); in the test with MALME-3M melanoma, 11.9%; with MDA-MB-231 breast it was -1.28% (active); in the test on RXF 393 renal, 23.5%; with SF-268 CNS, 12.3%. The growth in the test with SF-295 CNS is -4.66% (active); in the test with SF-539 CNS it was -28.4% (active); in the test with UACC-257 melanoma, 48.1%; with M14 melanoma, -26.8% (active).
On to `C[C@@]12CC[C@@H](O)C[C@@H]1CC[C@H]1[C@H]2CC[C@@]2(C)[C@H](c3ccc(=O)oc3)CC[C@@]12O`, for which the growth was -97.4% (active) in the test on DU-145 prostate; 0.291% (active) in the test with K-562 leukemia; -45.4% (active) with MALME-3M melanoma; -33.9% (active) in the test with MDA-MB-231 breast; -39.9% (active) with RXF 393 renal; -73.1% (active) with SF-268 CNS. Moreover, the growth in the test with SF-295 CNS was -84.5% (active); with SF-539 CNS, -85.4% (active); in the test with UACC-257 melanoma, -78.8% (active); in the test with M14 melanoma, -50.7% (active).
On to `COc1cc(/C=C/[N+](=O)[O-])cc(OC)c1`, for which the growth is -63% (active) with DU-145 prostate; 0.863% (active) in the test on K-562 leukemia; 24.1% with MALME-3M melanoma; 13.4% in the test on MDA-MB-231 breast; -90% (active) in the test with RXF 393 renal; 25.7% in the test on SF-268 CNS. In addition, the growth was 46.5% with SF-295 CNS, -72.2% (active) with SF-539 CNS, -16.4% (active) in the test with UACC-257 melanoma and -30.1% (active) in the test on M14 melanoma.
As to `CC(=O)O[C@H]1C(=O)[C@@]2(C)[C@H]([C@H](OC(=O)c3ccccc3)[C@]3(O)C[C@H](OC(=O)[C@H](OC(=O)OC[C@@H]4COC(C)(C)O4)[C@@H](NC(=O)c4ccccc4)c4ccccc4)C(C)=C1C3(C)C)[C@]1(OC(C)=O)CO[C@@H]1C[C@@H]2O`, the growth in the test on DU-145 prostate is 6.23% (active); in the test with K-562 leukemia, 13.8%; with MALME-3M melanoma, 28.9%; in the test with MDA-MB-231 breast it was 2.49% (active); in the test with RXF 393 renal it was -9.73% (active); with SF-268 CNS, 32%. Also, the growth in the test with SF-295 CNS is -7.77% (active); in the test with SF-539 CNS it was -9.82% (active); in the test on UACC-257 melanoma, 50.1%; in the test with M14 melanoma, -20% (active).
`CCCCCCCC[n+]1ccc2ccccc2c1`: the growth in the test on DU-145 prostate was 82.7%; in the test on K-562 leukemia, 22.6%; with MALME-3M melanoma, 42.4%; in the test with MDA-MB-231 breast, 67%; with RXF 393 renal, 97.4%; in the test on SF-268 CNS, 80.4%. Besides, the growth in the test with SF-295 CNS was 67%; in the test on SF-539 CNS, 62.6%; in the test on UACC-257 melanoma, 20%; with M14 melanoma, 42.6%.
With `COc1cc([C@@H]2c3cc4c(cc3[C@H](OC(C)=O)[C@H]3COC(=O)[C@@H]23)OCO4)cc(OC)c1OC`, the growth with DU-145 prostate was 3.27% (active); in the test with K-562 leukemia, 11.2%; in the test on MALME-3M melanoma, 57.1%; with MDA-MB-231 breast, 8.36% (active); with RXF 393 renal, 52%; in the test on SF-268 CNS it was 33%. Also, the growth with SF-295 CNS was -15.7% (active); in the test with SF-539 CNS, -33.4% (active); with UACC-257 melanoma, 49.2%; in the test with M14 melanoma, -15.2% (active).
Turning to `C=C(C)[C@@]12OC3(/C=C/C=C/CCCCC)O[C@@H]1[C@@H]1[C@@H]4O[C@]4(CO)[C@@H](O)[C@]4(O)C(=O)C(C)=C[C@H]4[C@@]1(O3)[C@H](C)[C@H]2OC(=O)c1ccccc1`, the growth in the test on DU-145 prostate was 38.4%; in the test on K-562 leukemia, 24.9%; in the test on MALME-3M melanoma, 88.3%; in the test with MDA-MB-231 breast, 52%; in the test with RXF 393 renal, 71%; in the test with SF-268 CNS, 40.7%. For the same compound, the growth with SF-295 CNS is 39.6%; in the test on SF-539 CNS it was 63.8%; in the test with UACC-257 melanoma, 97%; with M14 melanoma, 36.3%.
Regarding `CCC1CC(O)c2c(O)c3c(c(O)c2C1O)C(=O)c1cccc(O)c1C3=O` (stereo not given) (tested in a mixture with another compound), the growth with DU-145 prostate was -1.28% (active); in the test with K-562 leukemia, -44.1% (active); in the test on MALME-3M melanoma, -92.3% (active); in the test with MDA-MB-231 breast it was -18.8% (active); in the test with RXF 393 renal it was -27% (active); with SF-268 CNS, -24% (active). Further, the growth was -24% (active) in the test with SF-295 CNS, -64.5% (active) in the test on SF-539 CNS, -25.3% (active) in the test with UACC-257 melanoma and -97.1% (active) in the test with M14 melanoma.
